Assay outcomes deposited in PubChem BioAssay by National Center for Advancing Translational Sciences (NCATS).
The list is not random: actives were taken first. Their share in the collection is about 12%.
PLK1 PBD block – blocks phosphopeptide binding to human PLK1 polo-box domain; Plk1 PBD binding of FITC phosphopeptide, fluorescence polarization; Potency, µM, for inactives: max response, negative = inhibition, hits mostly inhibitors; 360,000 tested, 2.8% active; also: series mostly up to about 57 µM; % is scaled to controls: 0 for no effect and ±100 for the full control effect; nearly all actives have a fitted effect of over 65% in size
Target sequence (P53350 whole entry, looked up, the tested form may be a part): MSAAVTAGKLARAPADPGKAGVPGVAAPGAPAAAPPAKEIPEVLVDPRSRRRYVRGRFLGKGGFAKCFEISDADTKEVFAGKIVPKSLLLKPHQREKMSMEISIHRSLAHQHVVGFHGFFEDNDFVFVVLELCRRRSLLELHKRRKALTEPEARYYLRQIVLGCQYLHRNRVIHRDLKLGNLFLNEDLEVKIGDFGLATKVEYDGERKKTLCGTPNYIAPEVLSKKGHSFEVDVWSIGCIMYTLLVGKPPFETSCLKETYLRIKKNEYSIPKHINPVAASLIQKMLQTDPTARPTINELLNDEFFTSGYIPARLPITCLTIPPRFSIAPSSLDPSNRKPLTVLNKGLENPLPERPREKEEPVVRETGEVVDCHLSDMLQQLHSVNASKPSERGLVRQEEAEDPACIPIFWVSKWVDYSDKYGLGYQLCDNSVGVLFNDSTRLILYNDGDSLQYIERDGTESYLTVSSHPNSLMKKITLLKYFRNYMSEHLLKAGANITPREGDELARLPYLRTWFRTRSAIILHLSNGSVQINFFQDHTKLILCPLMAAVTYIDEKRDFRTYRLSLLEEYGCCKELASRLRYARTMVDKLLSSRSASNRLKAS
JMJD2A Tudor – inhibitors of human JMJD2A Tudor domain. Potency, µM (series often up to 114 µM), without a hit: top-dose activity change, negative = inhibition, actives largely listed as inhibitors. AID 504339. 390,000 tested, 4.4% active. AlphaScreen JMJD2A-Tudor / H3K4me3 peptide binding; also: % is scaled to controls: 0 for no effect and ±100 for the full control effect; nearly all actives have a fitted effect of over 50% in size
G9a block – inhibitors of human histone lysine methyltransferase G9a | G9a H3K9 monomethylation, AlphaScreen, 2 h | Potency, µM (series often up to 102 µM), for inactives: top-dose activity, negative = inhibition, actives largely listed as inhibitors | 350,000 tested, 8.8% active; also: % is scaled to controls: 0 for no effect and ±100 for the full control effect; nearly all actives have a fitted effect of over 75% in size
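Signal arises when biotinylated H3K9 peptide, once monomethylated, bridges streptavidin donor and antibody-captured acceptor beads. Enzyme at 20 nM was preincubated 15 min with test compounds; peptide 500 nM and SAM 20 uM then reacted for 2 h.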
HP1b binding inh – inhibitors of HP1-beta chromodomain binding to methylated histone tails; P83916; AlphaScreen HP1-beta / biotin-H3K9me3 peptide binding; Potency, µM (series often up to 114 µM), without a hit: top-dose activity change, negative = inhibition, actives largely listed as inhibitors; 390,000 tested, 0.56% active; AID 540317; also: nearly all actives have a fitted effect of over 70% in size
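AlphaScreen: HP1-beta (50 nM) preformed 30 min with biotin-H3(1-18)K9me3 peptide (50 nM) in PBS pH 7.4, 0.01% Tween-20. Compound added for 30 min at RT, then streptavidin donor/nickel chelate acceptor beads (10 ug/mL) for 30 min.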
Sfp PPTase inh – inhibitors of Bacillus subtilis Sfp phosphopantetheinyl transferase; AID 1490; Potency, µM, without a hit: largest response in the series, negative = inhibition, actives largely listed as inhibitors; Biochemical Sfp PPTase activity, qHTS; 310,000 tested, 3.5% active;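 also: the enzyme is Sfp with the accession as filed and its product quenches rhodamine fluorescence; 0% = enzyme reaction without inhibitor and -100% = no enzyme wells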
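Fluorescence-quenching assay with 15 nM Sfp, 5 uM rhodamine-CoA and 12.5 uM BHQ-2-labelled ybbR peptide in pH 7.6 Hepes/MgCl2 buffer. Enzyme was pre-incubated with compound for 15 min at room temperature. Rate was taken from the 30-min fluorescence change (525/598 nm).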
BAZ2B inh – blocks human BAZ2B | 360,000 tested, 4.4% active | Potency, µM (highest dose often 114 µM), for inactives: at the top dose activity change, negative = inhibition, most hits filed as inhibitors | Q9UIF8 | AlphaScreen BAZ2B-H3K14Ac peptide displacement; also: % is scaled to controls: 0 for no effect and ±100 for the full control effect; nearly all actives have a fitted effect of over 60% in size
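Multi-concentration screen (max 110 uM) measuring displacement of acetylated histone H3 peptide from BAZ2B by AlphaScreen, using 50 nM protein, 50 nM peptide and 10 ug/mL streptavidin donor plus Ni-chelate acceptor beads.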
Starred values were filed as active, the others as inactive; [ ] = dose if it differs, or a comment. Calls follow the shape of the dose curve; as a rule, active = well fitted curve in the direction sought with a large enough effect; inconclusive = small, poorly fitted or top-dose-only effect, or another doubt; inactive = no such curve, though single readings can be large; an effect the other way counts as inactive or inconclusive. Potency is read from the fitted curve at half-maximal effect.

Screening O=C(NCCc1ccc(F)cc1)Nc1ccc2c(c1)OCO2 returned PLK1 PBD block 8.4µM*, JMJD2A Tudor -20%, G9a block -9%, HP1b binding inh -11%, Sfp PPTase inh 4% and BAZ2B inh 2%.
`COc1ccc(Cn2ccc3nc(C)c(C(=O)N4CCN(c5cc(C)ccc5C)CC4)cc3c2=O)cc1` gave JMJD2A Tudor -29%, G9a block -2%[59 µM], HP1b binding inh 41% and BAZ2B inh inconclusive.
O=C(NNc1c2ccccc2nc2ccccc12)c1ccc(O)cc1 was read as PLK1 PBD block -5%, JMJD2A Tudor -32%, G9a block inconclusive, HP1b binding inh inconclusive, Sfp PPTase inh -23% and BAZ2B inh 28µM*.
Screening COc1cc(C(=O)NCc2ccco2)cc(OC)c1OC returned PLK1 PBD block -3%, JMJD2A Tudor -1%, G9a block 9%[12.7 µM], HP1b binding inh 44%, Sfp PPTase inh 8% and BAZ2B inh 6%.
Screening CCOC(=O)C1=C(O)C(=O)N(CCCn2ccnc2)C1c1ccc(OC)cc1 (stereo unspecified) returned G9a block 45µM*, Sfp PPTase inh 6% and BAZ2B inh -36%.
COc1ccc2ccccc2c1CN(C)Cc1ccccc1 was read as PLK1 PBD block 0%, JMJD2A Tudor 28µM*, G9a block -7%[0.501 µM], HP1b binding inh 14%, Sfp PPTase inh 15% and BAZ2B inh inconclusive.
COc1ccc2c(c1)c(-c1csc(N)n1)c(C)n2C was read as PLK1 PBD block -11%, JMJD2A Tudor -55%, G9a block 7%[0.501 µM], HP1b binding inh -13%, Sfp PPTase inh -16% and BAZ2B inh 79µM*.
Cc1ccc(NC(=O)C2C(c3ccccc3)C=CC(c3ccccc3)C2C(=O)O)cc1 (stereo unspecified) was read as PLK1 PBD block inconclusive, JMJD2A Tudor -20%[11.4 µM], G9a block 0%[12.7 µM], HP1b binding inh -2%, Sfp PPTase inh -23% and BAZ2B inh 3%.
`C=CCOC(=O)c1c(C)nc2cc3c(cc2c1C)OCO3` gave PLK1 PBD block -7%, JMJD2A Tudor -2%, G9a block inconclusive, HP1b binding inh 34%, Sfp PPTase inh 3% and BAZ2B inh -5%.
`CCC/C=C(\CCC)C(NS(=O)(=O)c1ccccc1)c1ccc(C(F)(F)F)cc1` (stereo unspecified) gave Sfp PPTase inh 27%.
Screening NNc1nnc(-c2ccccc2)c(-c2ccccc2)n1 returned PLK1 PBD block -9%, JMJD2A Tudor inconclusive, G9a block inconclusive, HP1b binding inh 4%, Sfp PPTase inh -23% and BAZ2B inh 79µM*.
For Cn1c(=O)c(=O)n(C)c2cc(S(=O)(=O)CCC(=O)N3CCOCC3)ccc21 the results were PLK1 PBD block 27µM*, JMJD2A Tudor inconclusive, G9a block -39%[59 µM], HP1b binding inh 11%, Sfp PPTase inh 20% and BAZ2B inh -2%.
`CSCC[C@H](NC(=O)OC(C)(C)C)c1nnc(SCC=C(C)C)o1` gave PLK1 PBD block -2%, JMJD2A Tudor -27%, G9a block 50µM*, HP1b binding inh 16%, Sfp PPTase inh -1% and BAZ2B inh -4%.
Screening O=S(=O)(c1ccc2oc(=S)[nH]c2c1)N1CCCCC1 returned PLK1 PBD block -23%, JMJD2A Tudor -18%, G9a block 45µM*, HP1b binding inh 14%, Sfp PPTase inh 9% and BAZ2B inh -1%.
Screening CCOC(=O)C1CCC(CN(Cc2ccc(Cl)cc2)S(=O)(=O)c2ccc(F)c(C(=O)Nc3cccc(F)c3)c2)CC1 (stereo unspecified) returned JMJD2A Tudor -18%, G9a block 1%[59 µM], HP1b binding inh 36% and BAZ2B inh 1%.
Screening [O-]/[N+](=C/c1ccc(F)cc1)c1ccc(Cl)cc1 returned PLK1 PBD block inconclusive, JMJD2A Tudor -23%, G9a block 11µM*, HP1b binding inh 4%, Sfp PPTase inh 40µM* and BAZ2B inh -33%.
For COC1=CC(=O)C(O)=C/C1=C\C=C\c1ccccc1 the results were Sfp PPTase inh 11µM*.
For COc1ccc(-c2cc(-c3ccc(O)cc3)nc(N)c2C#N)cc1OC the results were PLK1 PBD block -3%, JMJD2A Tudor 13%, G9a block 2%, HP1b binding inh 72%, Sfp PPTase inh inconclusive and BAZ2B inh -34%.
Cc1nc(SCc2ccc(Cl)c(Cl)c2)ncc1C(=O)O was read as PLK1 PBD block inconclusive, JMJD2A Tudor -8%[11.4 µM], G9a block 3%, HP1b binding inh 33%, Sfp PPTase inh 24% and BAZ2B inh -4%.
`CCn1cc(C(=O)O)c(=O)c2cc(S(=O)(=O)N(C)C)ccc21` gave PLK1 PBD block 2%, JMJD2A Tudor 20µM*, G9a block inconclusive, HP1b binding inh 11%, Sfp PPTase inh -7% and BAZ2B inh -2%.
COc1ccc(/C=C/C(=O)Oc2ccc(C)cc2)cc1 was read as PLK1 PBD block -1%, JMJD2A Tudor 12%, G9a block 32%, HP1b binding inh 66%, Sfp PPTase inh 6% and BAZ2B inh 1%.
`COc1cc(SC)ccc1C(=O)N1CCC(Cc2ccccc2)CC1` gave G9a block 10µM* and Sfp PPTase inh -12%.
CN1Cc2c(N3CCOCC3)nc3sc(C(=O)c4ccccc4)c(N)c3c2CC1(C)C was read as PLK1 PBD block -11%, JMJD2A Tudor 45µM*, G9a block 50µM*, HP1b binding inh -11%, Sfp PPTase inh -10% and BAZ2B inh inconclusive.
Screening O=C(Nc1cccc2cccnc12)c1cccc2ccccc12 returned PLK1 PBD block 1%, JMJD2A Tudor -3%, G9a block 8%[59 µM], HP1b binding inh 45%, Sfp PPTase inh -7% and BAZ2B inh -3%.
CC1(C)CCC2(C(=O)O)CC[C@]3(C)C(=CCC4[C@]5(C)CCC(O)C(C)(C)C5C(O)C[C@]43C)C2C1 (stereo partly specified) was read as G9a block -12%[2.33 µM] and Sfp PPTase inh 3%.
For COCCNC(=O)c1[nH]c(C(F)(F)F)nc1-c1ccccc1 the results were PLK1 PBD block -7%.
`CCN1CCCC1CNC(=O)c1cc(N)ccc1OC` (stereo unspecified) gave PLK1 PBD block 2%, JMJD2A Tudor 0.79µM* and HP1b binding inh inconclusive.
